Data: PubChem BioAssay AID1159580 (chemical genetic matrix, 2015)
Where “and” joins values, the source holds several entries; their conditions need not be identical. Identical values can stand only once. The whole screen tested about 5,500 compounds, of which about 2,000 (36%) were called active. Not shown: some 18% with an inconclusive outcome. Cut-off read from the data, not from the text of the source: active = normalized growth mostly below about 0.91 (no sharp cut-off); inconclusive = no clear call, values can overlap the other calls; inactive = mostly above about 0.92. The list shows a part of the results.

Experiment: chemical genetic growth profiling, strain panel (AID 1159580);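 note: tested at 20 µM; growth read once vehicle control cultures reached saturation at 30 °C; 1 = growth at the plate median or of vehicle wells; lower values mean less growth of the strain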
Conditions: S. cerevisiae deletion strains, growth OD

Measured: normalized growth

CCOC(=O)NNc1nncc2ccccc12
inactive: locus YAL013W, strain DEP1, hits give low values 0.992 | locus YAL021C, strain ccr4, hits give low values 1 | locus YAL026C, strain drs2, hits give low values 1.03 | locus YAL030W, strain snc1, hits give low values 1.02 | locus YBL061C, strain skt5, hits give low values 1.01 | locus YBR009C, strain hhf1, hits give low values 0.973 | locus YBR021W, strain FUR4, hits give low values 0.964 | locus YBR023C, strain chs3, hits give low values 1.02 | locus YBR171W, strain sec66, hits give low values 1.01 | locus YBR229C, strain ROT2, hits give low values 0.991 | locus YBR231C, strain swc5, hits give low values 0.993 | locus YBR279W, strain paf1, hits give low values 1.02 | locus YCL011C, strain gbp2, hits give low values 1.04 | locus YCL016C, strain dcc1, hits give low values 1.03 | locus YCL029C, strain bik1, hits give low values 0.97 | locus YCL061C, strain MRC1, hits give low values 0.994 | locus YCL069W, strain vba3, hits give low values 1.02 | locus YCR088W, strain abp1, hits give low values 1.01 | locus YDL005C, strain med2, hits give low values 1.03 | locus YDL035C, strain GPR1, hits give low values 0.978 | locus YDL040C, strain nat1, hits give low values 0.996 | locus YDL074C, strain BRE1, hits give low values 1.01 | locus YDL101C, strain DUN1, hits give low values 0.991 | locus YDL134C, strain PPH21, hits give low values 0.979 | locus YDL185W, strain tfp1, hits give low values 0.983 | locus YDL192W, strain arf1, hits give low values 0.98 | locus YDR001C, strain nth1, hits give low values 1.01 | locus YDR069C, strain doa4, hits give low values 0.985 | locus YDR101C, strain arx1, hits give low values 0.993 | locus YDR137W, strain rgp1, hits give low values 1.03 | locus YDR150W, strain NUM1, hits give low values 1 | locus YDR159W, strain sac3, hits give low values 0.94 | locus YDR162C, strain NBP2, hits give low values 0.987 | locus YDR195W, strain ref2 0.981 | locus YDR297W, strain sur2, hits give low values 1 | locus YDR318W, strain mcm21, hits give low values 0.974 | locus YDR334W, strain swr1, hits give low values 1.03 | locus YDR335W, strain msn5, hits give low values 1.01 | locus YDR388W, hits give low values 0.973 | locus YDR392W, strain spt3, hits give low values 0.998 | locus YDR502C, strain sam2, hits give low values 0.969 | locus YEL003W, strain gim4, hits give low values 0.998 | locus YEL037C, strain rad23, hits give low values 1.02 | locus YEL061C, strain CIN8 (second series), hits give low values 1 | locus YEL061C, strain CIN8, hits give low values 1 | locus YER015W, strain faa2, hits give low values 1.01 | locus YER016W, strain bim1, hits give low values 1.02 | locus YER110C, hits give low values 0.972 | locus YER111C, strain swi4, hits give low values 1.01 | locus YER155C, strain BEM2 (second series), hits give low values 1 | locus YER155C, strain BEM2, hits give low values 0.99 | locus YER167W, strain BCK2, hits give low values 0.989 | locus YFR010W, strain ubp6, hits give low values 0.979 | locus YGL078C, strain dbp3, hits give low values 0.98 | locus YGL086W, strain mad1, hits give low values 0.995 | locus YGL167C, strain pmr1, hits give low values 1 | locus YGL173C, strain kem1, hits give low values 0.972 | locus YGL227W, strain vid30, hits give low values 1.02 | locus YGL240W, strain doc1, hits give low values 0.998 | locus YGL248W, strain PDE1, hits give low values 1 | locus YGL253W, strain hxk2, hits give low values 1.02 | locus YGR135W, strain pre9, hits give low values 0.97 | locus YGR229C, strain SMI1, hits give low values 0.984 | locus YGR252W, strain gcn5, hits give low values 0.962 | locus YHR013C, strain ard1, hits give low values 1.02 | locus YHR027C, strain rpn1, hits give low values 0.993 | locus YHR030C, strain SLT2, hits give low values 0.99 and 0.966 | locus YHR079C, strain IRE1 (second series), hits give low values 0.983 | locus YHR079C, strain IRE1, hits give low values 0.982 | locus YHR094C, strain hxt1, hits give low values 0.973 | locus YHR129C, strain ARP1, hits give low values 0.999 | locus YHR142W, strain chs7, hits give low values 1.04 | locus YHR200W, strain rpn10, hits give low values 0.981 | locus YIL066C, strain RNR3, hits give low values 0.987 | locus YIL073C, strain SPO22, hits give low values 0.913 | locus YIL125W, strain kgd1, hits give low values 0.987 | locus YIR030C, strain dcg1, hits give low values 0.977 | locus YJL092W, strain hpr5, hits give low values 1.01 | locus YJL095W, strain BCK1 (second series), hits give low values 1.02 | locus YJL095W, strain BCK1, hits give low values 1.04 and 0.976 | locus YJL115W, strain asf1, hits give low values 1.03 | locus YJL129C, strain trk1, hits give low values 1.02 | locus YJL134W, strain LCB3, hits give low values 0.994 | locus YJL154C, strain vps35, hits give low values 1.01 | locus YJL164C, strain tpk1, hits give low values 0.993 | locus YJL166W, strain qcr8, hits give low values 0.983 | locus YJL168C, strain set2, hits give low values 0.981 | locus YJL187C, strain SWE1 (second series), hits give low values 1 | locus YJL187C, strain SWE1, hits give low values 1.02 | locus YJR043C, strain POL32, hits give low values 0.952
